Source: PubChem BioAssay AID2165 (The Scripps Research Institute Molecular Screening Center, 2009)
The source made the active and inactive calls. Rule as the data show it: active = IC50 below about 9 µM; inactive = the rest.

tested on: Ba/F3 Cytotoxicity; experiment: JAK2V617F kinase, IRF1 reporter and Ba/F3 cytotoxicity panel, late-stage follow-up, HEL and Ba/F3 cells (AID 2165)

| Structure (SMILES) | IC50 |
| --- | --- |
| Cc1ccc(O)c(NC(=O)COc2ccc(C)c(C)c2)c1 | 5.02 µM (active) |
| Cc1[nH]c(=O)c(C(=O)C=Cc2ccc(I)cc2)c2c1CCCC2 | > 40 µM (inactive) |
| Cc1cccc(OCC(=O)Nc2ccc(C)c(C)c2)c1 | > 40 µM (inactive) |
| COc1cc2ncnc(Nc3ccc(O)c(Br)c3)c2cc1OC | 3.64 µM (active) |
| C/C(=C\c1ccccc1F)C(=O)c1c(C)cc(C)[nH]c1=O | > 40 µM (inactive) |
| COc1cc2ncnc(Nc3ccc(F)c(F)c3)c2cc1OC | > 40 µM (inactive) |
| Cc1ccc(O)c(NC(=O)COc2cc(C)c(Cl)c(C)c2)c1 | 6.17 µM (active) |
| Cc1ccc(C=CC(=O)c2c3c(c(C)[nH]c2=O)CCCC3)cc1 | 3.34 µM (active) |
| Cc1[nH]c(=O)c(C(=O)C=Cc2cccc(Br)c2)c2c1CCCC2 | 0.67 µM (active) |
| N#Cc1ccccc1NC(=O)COc1ccc2c(c1)OCO2 | > 40 µM (inactive) |
| CCOc1cc2ncnc(Nc3cccc(Br)c3)c2cc1OCC | 3.16 µM (active) |
| COc1cc2ncc(-c3ccccc3)nc2cc1OC | > 40 µM (inactive) |
| O=C(COc1ccccc1)Nc1ncccn1 | > 40 µM (inactive) |
| COc1ccc(Cl)cc1NC(=O)NC(C)c1ccncc1 (stereo not given) | > 40 µM (inactive) |
| COc1ccc(OCC(=O)Nc2cc(C)ccc2O)cc1 | 2.01 µM (active) |
| c1ccc(Nc2ncnc3ccccc23)cc1 | > 40 µM (inactive) |
| Cc1[nH]c(=O)c(C(=O)/C=C/c2ccccc2)c2c1CCCC2 | 0.89 µM (active) |
| Cc1ccc(O)c(NC(=O)COc2ccc(Cl)cc2)c1 | 1.39 µM (active) |
| Cc1cccc(OCC(=O)Nc2ccc(O)cc2)c1 | 6.62 µM (active) |
| Cc1ccc(O)c(NC(=O)COc2ccc(C3CCCCC3)cc2)c1 | 3.91 µM (active) |
